Bioassay records (PubChem BioAssay)
FMDV antiviral: High Throughput Screening for Foot and Mouth Disease Virus Antivirals | FMDV antiviral cell-based qHTS | Potency, µM (doses to about 57.9 µM), without a hit: at the top dose activity change, negative = inhibition, actives largely listed as inhibitors | actives 1.2% (n = 410,000) | AID 1159524, 2015; calls by dose curve; tested in HEK293T cells; further: read-out not given here; potency means the concentration at half of the fitted maximal effect; nearly all actives have a fitted effect of over 45% in size
LASV entry inh: qHTS for Inhibitors of binding or entry into cells for Lassa Virus; actives 1.2% (n = 300,000); AID 540256, 2011; Potency, µM (top dose mostly 37.9 µM), without a hit: at the top dose activity change, negative = inhibition, hits mostly inhibitors; Lassa virus pseudotype entry inhibition, cell reporter; calls by dose curve; tested in HEK293 cells; further: potency means the concentration at half of the fitted maximal effect; nearly all actives have a fitted effect of over 50% in size
HCMV inh: qHTS Assay for inhibitors of the human cytomegalovirus (HCMV). HFF cells, HCMV-luciferase reporter, 72 h; stronger effect = lower value. activity change, negative = inhibition, % at 57.5 µM. actives 4.5% (n = 410,000). AID 1259415, 2018; in the data active means activity change below about -60%; inconclusive means no clear call, values can overlap the other calls; inactive means above about -39%
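Steps: HFFs plated, 16 h 37C; compounds added; HCMV-luciferase added to MOI 1 PFU/cell; 72 h 37C; OneGlo reagent, 5 min room temperature; luminescence read, normalized to controls.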
Marburg entry inh: qHTS for inhibitors of binding or entry into cells for Marburg Virus; Marburg virus pseudotyped entry inhibition, cell reporter; Potency, µM (highest dose often 37.8 µM), for inactives: at the highest dose activity change, negative = inhibition, hits mostly inhibitors; actives 1.8% (n = 300,000); AID 540276, 2011; calls by dose curve; tested in HEK293 cells; further: potency means the concentration at half of the fitted maximal effect
* marks the source's active call; other numbers are inactive results; ? = inconclusive; nt = no result shown; [ ] = remark or other dose. Shown are actives, neighbours in structure and some others; about 6.2% of the full set was active somewhere. On the % scale 0 is the no-effect control and ±100 the full control effect.

SMILES	FMDV antiviral	LASV entry inh	HCMV inh	Marburg entry inh
CCN(CC)S(=O)(=O)c1ccc(N/N=C/c2cc(OC)ccc2O)nc1	-24.3%	?	-103.4*	?
Fc1ccc(-c2ncn(C3CCNCC3)c2-c2ccnc(Oc3ccc(Oc4ccccc4)cc3)n2)cc1	nt	12.5µM*	nt	nt
Cc1cc(C)c(C2=CSC3=NS(=O)(=O)CCN23)c(C)c1	-18.1%	-23.6%	28.3	-6.9%[46.1 µM]
Cc1ccc(S(=O)(=O)N(C)Cc2cc3cc(C)ccc3[nH]c2=O)cc1	10.8%	nt	-12.9	nt
CCNC(=S)NCCC1=c2ccccc2=N/C1=C\c1c(O)n(C)c(=O)n(C)c1=O	39.8µM*	nt	4.8	nt
O=C(Nc1ccc(Cl)c(Cl)c1)Nc1ccc(N2CCCC2)c(S(=O)(=O)Nc2ccccc2Cl)c1	-2.9%	8.91µM*	-99.0*	?
CCOC(=O)c1ccc(N2C(=O)c3[nH]nc(-c4ccc(OCC)cc4)c3C2c2cccs2)cc1 (stereo not given)	?	?	-64.8*	?
CC(C)(C)c1nnc(NC(=O)c2cccnc2Cl)s1	2.7%	nt	35.5	nt
CSCCC(NC(=O)c1ccccc1Br)C(=O)NCc1ccc(F)cc1 (stereo not given)	-11.2%	nt	-63.1*	nt
CC(C)C1C(C#N)=C(N)Oc2n[nH]c(-c3ccc4ccccc4c3)c21 (stereo not given)	nt	-16.6%	8.1	-16.5%
Cc1cc(Cl)c(S(N)(=O)=O)cc1OCC(=O)NC1CCCCC1	2.1%	14.1%	-14.3	?
O=C(NCC1(N2CCCCC2)CCCCC1)c1ccc(NS(=O)(=O)c2ccccc2)cc1	-20.5%	-6.0%	-15.7	23.0%
CC(C)C12CN3CC(C(C)C)(CN(C1)C3c1ccc([N+](=O)[O-])o1)C2=O (stereo not given)	12.6%	0.3%	-72.4*	-0.5%[46.1 µM]
COc1ccc(CCN(C)Cc2ccncc2)cc1OC	-17.4%	-3.7%	0.5	6.1%
COc1cccc2oc3cc(C#CC4(O)CCCCC4)ccc3c(=O)c12	-26.7%	nt	66.1	nt
O=C(CSc1nc(C2CC2)n(-c2ccccc2)n1)NCc1ccco1	-1.3%	nt	-10.8	nt
CN1C(=O)c2ccccc2Sc2ccc(NC(=O)N3CCN(c4cccc(Cl)c4)CC3)cc21	-12.8%	?	?	11.2µM*
CCn1ncc(C2=NOC(C(=O)NCc3ccc(OC)cc3)C2)c1C (stereo not given)	-18.3%	-25.1%	-18.4	?
CCSc1nnc(CCNC(=O)OC(C)(C)C)o1	-22.1%	10.0%	-33.5	12.0%
Cc1cccc(OCC(=O)NNC(=O)c2cccs2)c1	-8.1%	-15.0%	-37.9	7.2%[46.1 µM]
CCOC(=O)N1CCC(NC(=O)C2CCCN(Cc3nc(-c4cccc(C)c4)oc3C)C2)CC1 (stereo not given)	?	?	-73.3*	?
CC(=O)Nc1ccc(NC(=O)C2CCC(N3C(=O)C4C5C=CC(C6CC56)C4C3=O)CC2)cc1 (stereo not given)	-15.6%	nt	14.7	nt
COc1ccc(-c2nn(-c3ccccc3)cc2C(=O)Nc2nccs2)cc1	?	-20.4%	-23.3	?
Cc1ccc(-c2[nH]ncc2CNCCc2cnn(-c3ccccc3)c2)cc1C	?	-3.7%	2.8	8.91µM*
CC(=O)N1CN(C2CC(C)(C)NC(C)(C)C2)Cc2c1sc1c2CCCC1	-19.0%	?	-62.7*	?
SMILES	FMDV antiviral	LASV entry inh	HCMV inh	Marburg entry inh
Nc1nc2c(nc(Br)n2[C@@H]2O[C@H]3COP(=O)(O)O[C@H]3[C@@H]2O)c(=O)[nH]1	-3.6%	nt	nt	nt
COC(C[C@H]1O[C@H]1C(=O)COCc1ccccc1)OC	-8.8%	nt	29.5	nt
O=[N+]([O-])c1ccc(O)c(-c2ccnc3cc(-c4ccccc4)nn23)c1	?	?	-77.8*	-15.3%[46.1 µM]
CC(NCc1ccc(-c2ccccc2)cc1)C(O)c1ccccc1 (stereo not given)	?	4.61µM*	-101.2*	?
O=C(CN1C(=O)S/C(=C\c2ccccc2F)C1=O)NC1C=CS(=O)(=O)C1 (stereo not given)	0.0%	nt	-62.7*	nt
Cc1nn(-c2ccccc2)c(Cl)c1C1C(C#N)=C(N)Oc2c1c(C)nn2-c1ccccc1 (stereo not given)	?	6.8%	nt	-12.1%[46.1 µM]
O=C(Cc1csc(NC(=O)Nc2cccc(Cl)c2)n1)NC1CCCC1	?	-13.9%	-27.8	12.6µM*
CCN(CC(=O)Nc1sc2c(c1C#N)CCCC2)CC(=O)NC1CCS(=O)(=O)C1 (stereo not given)	2.2%	2.3%	-31.3	13.9%[46.1 µM]
